# An excerpt weighted towards active compounds, which were near 10% of everything screened.
# NPR1 antag: human Npr1 receptor antagonism; 1.6% of 76,000 active; HEK293 hNpr1 GloSensor cGMP, ANP-stimulated luminescence; P16066; Potency, µM (titrated, usually from 46.3 µM), actives largely listed as inhibitors; calls by dose curve; further: nearly all actives have a fitted effect of over 60% in size
#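 Compound pre-incubated 30 min at room temperature on GloSensor-loaded HEK293 cells stably carrying hNpr1 and the pGS-40F cGMP biosensor. Stimulation uses hNppA at 0.1 nM final; luminescence is taken at baseline and 20 min post-agonist.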
# GPT2 inh: inhibitors of human GPT2 alanine aminotransferase | Q8TD30 | Recombinant GPT2, coupled pyruvate oxidase/HRP Amplex Red fluorescence | Potency, µM (doses to about 57.7 µM), usual class: inhibitors | 0.25% of 100,000 active; further: nearly all actives have a fitted effect of over 60% in size
#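 Inhibition is scored from Amplex Red fluorescence generated when pyruvate oxidase and HRP act on pyruvate released by GPT2. Reactions contain 10ng/uL enzyme, 250uM a-KG and 2mM L-alanine and run 30 min at room temperature.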
# FLuc inh: blocks purified firefly luciferase enzyme activity. P08659. purified P. pyralis luciferase, luminescence, biochemical. Potency, µM (titrated, usually from 115 µM), most hits filed as inhibitors. 2.5% of 76,000 active. AID 1347043; further: nearly all actives have a fitted effect of over 65% in size
# Target sequence (P08659 whole entry, looked up): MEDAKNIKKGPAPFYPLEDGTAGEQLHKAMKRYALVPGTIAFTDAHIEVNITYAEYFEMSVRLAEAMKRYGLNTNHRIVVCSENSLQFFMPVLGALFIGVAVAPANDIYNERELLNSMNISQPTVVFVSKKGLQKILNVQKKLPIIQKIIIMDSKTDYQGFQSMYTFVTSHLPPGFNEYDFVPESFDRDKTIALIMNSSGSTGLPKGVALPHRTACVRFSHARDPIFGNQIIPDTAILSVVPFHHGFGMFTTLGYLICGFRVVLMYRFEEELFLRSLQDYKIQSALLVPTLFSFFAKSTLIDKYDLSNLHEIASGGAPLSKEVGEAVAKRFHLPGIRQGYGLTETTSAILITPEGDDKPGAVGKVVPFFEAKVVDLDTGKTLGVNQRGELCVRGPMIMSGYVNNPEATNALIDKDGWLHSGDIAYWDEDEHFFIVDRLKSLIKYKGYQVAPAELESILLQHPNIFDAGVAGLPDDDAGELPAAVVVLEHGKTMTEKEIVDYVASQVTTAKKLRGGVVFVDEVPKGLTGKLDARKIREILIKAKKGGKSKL
#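 Purified P. pyralis luciferase (10nM final) in 50mM Tris acetate pH 7.5, 10mM Mg acetate, 0.01% Tween-20, 0.05% BSA with 10uM D-luciferin and 10uM ATP. Compounds titrated qHTS. Luminescence imaged on CCD.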
# HEK cytotox: kills HEK 293 cells | HEK 293 viability, ATP luminescence (CellTiter-Glo), 48-72 h | 6.6% of 94,000 active | AID 1345083 | Potency, µM (titrated, usually from 115 µM), most hits filed as inhibitors; further: nearly all actives have a fitted effect of over 60% in size
#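 Cells seeded first (HEK 293, 250 cells/well), then compound added by pintool. Incubation ran 48 or 72 hr at 37 degree Celsius. CellTiter-Glo was added and luminescence imaged after 10 min at room temperature.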
# NIH3T3 tox: kills NIH 3T3 cells; NIH 3T3 viability, CellTiter-Glo ATP luminescence, 48-72 h; Potency, µM (doses to about 96.7 µM), hits mostly inhibitors; 4.3% of 94,000 active; further: nearly all actives have a fitted effect of over 55% in size
#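 Cytotoxicity is measured as loss of cellular ATP: NIH 3T3 cells (400/well) are exposed to compound for 48 or 72 hr at 37 °C, then CellTiter-Glo luminescence is imaged after 10 min at room temperature.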
# Numbers stand for hits; . = inactive; ? = inconclusive; / = not tested or not shown; ! = not active in a repeat. Unless noted, the call rests on the fitted dose curve; in most records, active means well fitted curve in the direction sought with a large enough effect; inconclusive means small, poorly fitted or top-dose-only effect, or another doubt; inactive means no such curve, though single readings can be large; an effect the other way counts as inactive or inconclusive.
SMILES,NPR1 antag,GPT2 inh,FLuc inh,HEK cytotox,NIH3T3 tox
CN1N=C(N)c2cn([C@@H]3O[C@H](COP(=O)(O)O)[C@@H](O)[C@@H]3O)c3ncnc1c23,/,14µM,/,/,/
CC(C)c1ccc(-n2cc(CN3CCCC(O)(CN(C)C)C3)cn2)cc1 (centres undefined),.,.,?,22µM,?
Cc1c(F)cccc1NC(=O)N1CCCC(c2noc(COc3ccccc3)n2)C1 (centres undefined),.,.,11µM,?,?
CCN1c2cc(C(=O)Nc3ccc(Cl)cc3)ccc2C(=O)N2CCCCCC21 (centres undefined),.,.,.,45µM,?
Fc1ccccc1-c1noc(N2CCOCC2)n1,.,.,32µM,?,.
O=C(O)CCCC(=O)N1Cc2ccccc2CC2(CCCN(Cc3ccccc3)C2)C1 (centres undefined),/,.,/,.,.
C[N+](C)(C)CCO,/,.,/,/,/
CNC(=O)CCn1ncc2cc(OCc3ccccc3-c3cc(F)cc(OC)c3)ccc21,.,.,.,71µM,?
CC1=C[C@@H](CNC2CCOCC2)[C@H](C(C)C)C[C@H]1Cc1nc2ccc(Cl)cc2[nH]1,.,?,.,?,100µM
O=C(CCC1CCCN(Cc2cccnc2)C1)Nc1ccccc1F (centres undefined),.,.,.,.,.
O=C(CCC1CCN(C(=O)c2ccccc2)CC1)N1CCOCC1,.,.,?,.,.
COc1ccc(F)c(F)c1CN1CCC2(CCNCC2)C1,.,.,.,?,?
COc1ccc(-n2nc3n(c2=O)CCN(Cc2ccccc2)C3)cc1,/,.,/,?,8.9µM
O=C(C1CCCC1)N1CC2(CCCCN2CC2CC2)Cc2ccccc21 (centres undefined),/,.,/,.,.
OCC1(CC2CC2)CCCN(Cc2noc(C3CC3)n2)C1 (centres undefined),.,.,.,.,.
CCCc1nc(-c2nc(C3CCOC3)no2)cs1 (centres undefined),.,.,28µM,.,.
CNC(=O)c1c[nH]c2cccnc12,/,.,/,.,.
Cc1noc2c(-c3cccnc3NC3CCN(C)CC3)cc(-c3ccc(Cl)cc3)nc12,.,.,.,89µM,22µM
O=C(NCCc1ccncc1)C1CN(C(=O)C2CCCC2)CC12CCOCC2 (centres undefined),.,.,.,.,.
CN1CCN(c2nc3c(c(=O)[nH]2)CCN(CCc2ccccc2)CC3)CC1,.,.,.,.,.
COc1ccc(C2Cn3cnc(C(=O)N4CCC(C(=O)NCc5ccccn5)CC4)c3CO2)cc1 (centres undefined),.,.,.,.,.
O=C(Nc1ccccc1)N1Cc2[nH]cnc2C[C@H]1c1nc(-c2ccc(Cl)cc2)no1,?,.,45µM,100µM,?
CCc1nn(-c2ccccc2)c(Oc2ccc(C)cc2)c1CCC(=O)N1CCSCC1,.,.,.,40µM,?
O=C(Nc1cc(F)cc(F)c1)c1cnc(-c2ccc(F)cc2)nc1-c1ccncc1,?,.,?,22.4µM,20µM
COc1ccc(-c2nnc(C[C@@H]3C[C@@H](C(C)C)[C@H](CN4CCN(CCO)CC4)C=C3C)o2)cc1,.,.,.,45µM,?
SMILES,NPR1 antag,GPT2 inh,FLuc inh,HEK cytotox,NIH3T3 tox
COc1ccc2nc(CO[C@H]3CN(Cc4cnn(C)c4)C[C@H]3F)[nH]c2c1,.,.,.,.,.
CC1(c2ccccc2)N(Cc2cccnc2)C(=O)OC12CCN(C(=O)Cc1ccc(Cl)cc1)CC2 (centres undefined),.,.,.,?,?
Cc1cc(C)n(CCC(=O)N2CC(Oc3ccc(-c4nc(-c5ccccc5)no4)cc3)C2)n1,0.4µM,.,?,32µM,?
O=C(Nc1ccccc1)NC1CCN(C(=O)c2ccc(-c3cncnc3)cc2)CC1,/,.,/,.,.
COc1ccc(CNC(=O)CC[C@H]2CNC(=O)[C@@H]3[C@@H](CCN3Cc3cccs3)N2C)cc1,.,.,.,.,.
COc1ccccc1-c1cc(C(=O)NCCc2cnc[nH]2)c2c(c1)N(C)CCO2,.,.,?,?,?
O=C(Nc1ccc(Br)c(F)c1)c1cnc(-c2ccccc2)nc1-c1ccncc1,?,.,.,32µM,25µM
COc1ccc(-c2cc(N3CCCC(NC(=O)c4cccn4C)C3)n[nH]2)cc1 (centres undefined),.,.,35µM,?,?
COc1ccccc1CNC(=O)C1CCCN1Cc1ccc(-c2cc(C)cc(C)c2)cc1 (centres undefined),/,.,/,40µM,40µM
O=c1n(-c2ccncc2)nc2n1CCN(Cc1ccc(F)cc1)C2,?,.,.,?,?
CC1=C[C@@H](CNCc2ccc(F)cc2)[C@H](C(C)C)C[C@H]1Cc1nnc(-c2cncn2C)o1,.,.,.,44.7µM,?
O=C(NCCC1CCN(C(=O)Nc2ccccc2F)CC1)c1cccc(F)c1,.,.,.,?,.
CCC(c1ccccc1)N1Cc2cc(NS(=O)(=O)c3ccc(F)cc3)ccc2OC(C)C1=O (centres undefined),.,.,.,?,14.1µM
COc1ccccc1Nc1ccnc(N2CCC(NC(=O)c3ccc(C)cc3)CC2)n1,/,.,/,?,39.8µM
O=C(NCc1cccs1)c1ccc2nnc(C3CCCC3)n2c1,/,.,/,.,?
COc1ccc(-n2c(=O)c3c(n2Cc2ccccc2)CN(C(=O)C(C)C)CC3)cc1,.,.,.,.,10µM
Cc1nnc2n1CCC(N(C)C(=O)CCc1c[nH]c3ccccc13)CC2 (centres undefined),.,.,.,.,.
c1ccc(CN2CCC[C@H]2c2nc(-c3ccc(N4CCOCC4)nc3)no2)cc1,.,.,.,89µM,.
CN(Cc1ccc(F)cc1)Cc1ccc(-c2ccccc2)cc1,.,.,.,.,.
NC(=O)COC[C@@H]1CN(Cc2ccccc2)C[C@H]1c1ccncc1,.,.,.,?,?
CCCCCC(=O)N1CC[C@@H](CC(=O)O)[C@@H](CC2=NCCc3cc(OC)ccc32)C1,.,.,.,?,.
COc1ccc2nc([C@H]3CCN(Cc4cccc(Cl)c4)C3)[nH]c2c1,?,.,.,?,?
CCn1ncc(N2CCCC(CC(=O)Nc3cc(OC)cc(OC)c3)C2)cc1=O (centres undefined),.,.,.,.,40µM
CN1C(=O)[C@@H]2C[C@@H](CN2C(=O)COc2ccccc2)Oc2ccccc21,.,.,.,.,.
CSc1ccccc1-c1ccc(N2CCN(C)CC2)nn1,.,.,16µM,.,.
CC(C)c1ccc(-c2nc(-c3cccnn3)no2)c(=O)[nH]1,.,.,?,?,.
COc1cccc(-c2ccc(CN3CCCC(NC(=O)Cc4cccc(Cl)c4)C3)cc2)c1 (centres undefined),/,.,/,?,?
O=C(CCc1cc2n(n1)CCCNC2)NCc1csc2c1CCCC2,.,?,.,.,.
COc1cccc(CCC(=O)N2CCC3(CC2)C(=O)N(C)c2ccccc23)c1,.,.,.,?,.
C#CCN(C)C(=O)c1c(-c2ccc(OC)cc2)noc1[C@H](C)O,.,.,.,.,.

# High-throughput results from PubChem BioAssay.
